Measured values taken from PubChem BioAssay.
Activity calls are given as the source filed them. No rule for the calls is given here.

Experiment: inhibition of Brca1/Bard1 split-luciferase complementation, confirmation, counter-screen for Mdm2/MdmX interaction inhibitor project, luminescence, single concentration (AID 504668)
Settings: Brca1/Bard1 bimolecular luciferase complementation counterscreen, at 8 µM, active compounds read high

Row | SMILES | inhibition
1 | N=c1c(S(=O)(=O)c2ccc(Cl)cc2)cc2c(=O)n3ccccc3nc2n1CCc1ccccc1 | 24.9% (active)
2 | Nc1nonc1-c1nc2ccccc2n1CC(=O)Nc1ccccc1 | 24.8% (active)
3 | COc1cccc(-c2sc3ccc(OC)cc3c2-c2ccc(OCCN3CCCC3)cc2)c1 | 27.8% (active)
4 | CS(=O)(=O)Nc1ccccc1C(=O)Nc1cc(Cl)cc(Cl)c1 | 28.3% (active)
5 | Clc1ccc(C2=Nn3c(nnc3-c3n[nH]c4c3CCC4)SC2)cc1Cl | 34% (active)
6 | Cc1ccc2[nH]c(C(=O)N/N=C/c3ccccc3O)c(C)c2c1 | 25.3% (active)
7 | COc1cc(/C=C/[N+](=O)[O-])ccc1OCc1cccc(C(=O)O)c1 | 35.1% (active)
8 | CC(C)(C)C(=O)NC(=S)NNC(=O)c1ccc(-c2ccccc2)cc1 | 28.9% (active)
9 | O=C(/C=C/c1ccccc1)NC(NC(=S)Nc1cc(Cl)ccc1Cl)C(Cl)(Cl)Cl (stereo unspecified) | 31.2% (active)
10 | O=C(N/N=C/c1cc(Br)ccc1O)c1ccccc1Cl | 35.3% (active)
11 | CC(=O)/C(C#N)=C1\NC(=O)C(Cc2ccc(C)c(C)c2)S1 (stereo unspecified) | 32.1% (active)
12 | COc1ccc2cc(C(=O)N/N=C/c3sc4ccccc4c3O)ccc2c1 | 32.4% (active)
13 | Cc1ccc(N=Nc2ccc(O)c3ncccc23)cc1C | 25.6% (active)
14 | CCN(CC)CCCN=C1N[C@@H](c2cccc(C(F)(F)F)c2)C(C(=O)OC)=C(C)N1CC | 30.4% (active)
15 | O=C(Nc1ccc(Cl)cc1)Nc1ccc(Cl)c(Cl)c1 | 26.8% (active)
16 | O=c1c2ccccc2nc(/C=C/c2cc(Br)ccc2O)n1CCCO | 26.6% (active)
17 | COc1ccc(Cc2nnc(N/N=C/c3ccc(O)cc3)[nH]c2=O)cc1OC | 24.8% (active)
18 | COc1cccc(/C=N/NC(=O)c2cc(-c3cccn3C)n[nH]2)c1O | 32.4% (active)
19 | S=C(Nc1ccc(Cl)c(Cl)c1)NC1CCN(Cc2ccccc2)CC1 | 28.5% (active)
20 | Cc1ccc(S(=O)(=O)Nc2cc(-c3nn(C)c(=O)c4ccccc34)ccc2N2CCOCC2)cc1 | 29.6% (active)
21 | CC(=O)/C(C#N)=C1\NC(=O)C(Cc2cc(Cl)ccc2Cl)S1 (stereo unspecified) | 31.2% (active)
22 | O=S(=O)(c1ccc(Cl)cc1)N1CCN(Cc2ccc(O)c3ncccc23)CC1 | 25% (active)
23 | O=C(CCCN1C(=O)/C(=C/c2ccccc2)SC1=S)Nc1ccccc1O | 29.9% (active)
24 | COc1ccc(-c2cc(C(=O)N/N=C/c3sccc3C)c3ccccc3n2)c(OC)c1 | 31.4% (active)
25 | CCN(CC)c1ccc(/C=N/NC(=O)c2c(Cl)cnn2C)c(O)c1 | 26.9% (active)
26 | COc1ccc(C(NC(=O)c2cccnc2)c2cc(Cl)c3cccnc3c2O)cc1OC (stereo unspecified) | 26.3% (active)
